# Results reported in ChEMBL document CHEMBL1961873, “Compounds: GSK PKIS; Assays: Nanosyn kinase panel” (2012).
# Biological target: Glycogen synthase kinase-3 alpha (Homo sapiens) (UniProt P49840)
# Details: at 1 µM
# 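Also: each figure is a mean percent inhibition of GSK3A activity, from a screen of the GSK published kinase inhibitor set.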
# Chain of Glycogen synthase kinase-3 alpha (Homo sapiens) (P49840 2-483 limits assumed): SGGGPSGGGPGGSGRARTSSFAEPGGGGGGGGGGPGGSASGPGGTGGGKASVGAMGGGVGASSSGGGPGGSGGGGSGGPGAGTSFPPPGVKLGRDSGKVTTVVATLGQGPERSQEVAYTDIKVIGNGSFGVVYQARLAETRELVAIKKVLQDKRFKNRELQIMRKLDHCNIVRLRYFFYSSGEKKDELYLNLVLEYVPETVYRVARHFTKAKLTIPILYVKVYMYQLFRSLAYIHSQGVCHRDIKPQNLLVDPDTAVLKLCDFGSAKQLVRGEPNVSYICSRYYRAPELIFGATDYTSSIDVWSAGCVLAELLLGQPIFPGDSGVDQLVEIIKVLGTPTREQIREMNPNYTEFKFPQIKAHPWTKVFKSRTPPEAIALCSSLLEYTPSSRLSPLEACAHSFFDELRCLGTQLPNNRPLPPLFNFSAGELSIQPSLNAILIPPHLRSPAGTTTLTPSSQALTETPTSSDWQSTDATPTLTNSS
row,Structure (SMILES),inhibition [%]
1,CS(=O)(=O)CCNCc1cc(-c2cc3c(Nc4ccc(OCc5cccc(F)c5)c(Cl)c4)ncnc3s2)cs1,2.97
2,CCC(=O)Nc1ccc(C)c(-c2ccc(C(=O)NCC3CC3)cc2)c1,3.42
3,COc1cc(Nc2ncc3c(C)nc(-c4cccc(C(F)(F)F)c4)n3n2)cc(OC)c1OC,13.8
4,Fc1ccc(-c2nc3n(c2-c2ccncc2)CCS3)cc1,3.8
5,NC(=O)c1cc(-c2ccncc2)cc(-c2ccccc2)c1N,12.7
6,CCc1nccc2c1nc(-c1nonc1N)n2CC,7.97
7,CN(C)c1ccc2c(c1)/C(=C/Nc1ccc(S(N)(=O)=O)cc1)C(=O)N2,21.6
8,CS(=O)(=O)CCNCc1ccc(-c2ccc3ncnc(Nc4ccc(OCc5ccccc5)c(Br)c4)c3c2)o1,-0.89
9,Cc1nnc(-c2ccc(C)c(-c3ccc(C(=O)NCc4ccc(Cl)cc4)cc3)c2)o1,9.75
10,Cc1ccc(C(=O)NC2CCC2)cc1-c1ccc(C(=O)NCC2CC2)cc1,4.22
11,Clc1ccc(CNc2nccc(-c3cnn4ncccc34)n2)cc1,9.8
12,c1ccc(-c2n[nH]cc2-c2ccnc(-c3ccc(OCCN4CCOCC4)cc3)c2)nc1,4.57
13,CCS(=O)(=O)c1ccc(OC)c(Nc2ncc(-c3cccc(-c4ccccc4F)c3)o2)c1,9.24
14,COc1cc2ncn(-c3cc(OCc4cccs4)c(C(N)=O)s3)c2cc1OC,6.22
15,O=C1Nc2ccccc2/C1=C/Nc1ccc(-n2cncn2)cc1,28.2
16,C/C(Nc1ccc(S(N)(=O)=O)cc1)=C1/C(=O)Nc2ccccc21,7.04
17,CCc1cccc(CC)c1/C=C/c1cncc(C(=O)NC)c1,6.98
